In all, about 5,500 compounds went through this assay and about 2,000 (36%) were called active. About 18% were inconclusive and are not listed. Cut-off read from the data, not from the text of the source: active = normalized growth mostly below about 0.91 (no sharp cut-off); inconclusive = no clear call, values can overlap the other calls; inactive = mostly above about 0.92. This is one part of the list.
Experiment: chemical genetic growth profiling, strain panel (AID 1159580);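 note: tested at 20 µM; growth read once vehicle control cultures reached saturation at 30 °C; 1 = growth at the plate median or of vehicle wells; lower values mean less growth of the strain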
Settings: growth OD

Measured: normalized growth

O=[N+]([O-])c1ccc(O)c([N+](=O)[O-])c1
active: S. cerevisiae deletion strains, locus YKL009W, strain mrt4, stronger effect = lower value 0.249 | S. cerevisiae deletion strains, locus YKL068W, stronger effect = lower value 0.354 | S. cerevisiae deletion strains, locus YKL085W, strain MDH1 (second series), stronger effect = lower value 0.192 | S. cerevisiae deletion strains, locus YKL085W, strain MDH1, stronger effect = lower value 0.192 | S. cerevisiae deletion strains, locus YKL160W, strain elf1, stronger effect = lower value 0.87 | S. cerevisiae deletion strains, locus YKL190W, strain CNB1, stronger effect = lower value 0.795 | S. cerevisiae deletion strains, locus YKR001C, strain vps1, stronger effect = lower value 0.691 | S. cerevisiae deletion strains, locus YKR026C, strain gcn3, stronger effect = lower value 0.77 | S. cerevisiae deletion strains, locus YKR091W, strain srl3, stronger effect = lower value 0.808 | S. cerevisiae deletion strains, locus YLL001W, strain dnm1, stronger effect = lower value 0.793 | S. cerevisiae deletion strains, locus YLL026W, stronger effect = lower value 0.816 | S. cerevisiae deletion strains, locus YLL041C, strain sdh2, stronger effect = lower value 0.82 | S. cerevisiae deletion strains, locus YLR027C, strain aat2, stronger effect = lower value 0.819 | S. cerevisiae deletion strains, locus YLR058C, strain SHM2, stronger effect = lower value 0.802 | S. cerevisiae deletion strains, locus YLR102C, strain apc9, stronger effect = lower value 0.691 | S. cerevisiae deletion strains, locus YLR113W, strain HOG1, stronger effect = lower value 0.214 | S. cerevisiae deletion strains, locus YLR221C, strain rsa3, stronger effect = lower value 0.786 | S. cerevisiae deletion strains, locus YLR258W, strain gsy2, stronger effect = lower value 0.843 | S. cerevisiae deletion strains, locus YLR262C, strain YPT6 (second series), stronger effect = lower value 0.833 | S. cerevisiae deletion strains, locus YLR268W, strain sec22, stronger effect = lower value 0.736 | S. cerevisiae deletion strains, locus YLR320W, strain mms22, stronger effect = lower value 0.807 | S. cerevisiae deletion strains, locus YLR330W, strain CHS5, stronger effect = lower value 0.733 | S. cerevisiae deletion strains, locus YLR342W, strain FKS1, stronger effect = lower value 0.855 | S. cerevisiae deletion strains, locus YLR370C, strain arc18, stronger effect = lower value 0.814 | S. cerevisiae deletion strains, locus YLR371W, strain rom2, stronger effect = lower value 0.718 | S. cerevisiae deletion strains, locus YLR384C, strain iki3, stronger effect = lower value 0.798 | S. cerevisiae deletion strains, locus YLR418C, strain cdc73, stronger effect = lower value 0.661 | S. cerevisiae deletion strains, locus YML016C, strain PPZ1, stronger effect = lower value 0.79 | S. cerevisiae deletion strains, locus YML032C, strain rad52, stronger effect = lower value 0.697 | S. cerevisiae deletion strains, locus YML120C, strain ndi1, stronger effect = lower value 0.781 | S. cerevisiae deletion strains, locus YML124C, strain tub3, stronger effect = lower value 0.701 | S. cerevisiae deletion strains, locus YMR058W, strain fet3, stronger effect = lower value 0.793 | S. cerevisiae deletion strains, locus YMR078C, strain ctf18, stronger effect = lower value 0.68 | S. cerevisiae deletion strains, locus YMR129W, stronger effect = lower value 0.77 | S. cerevisiae deletion strains, locus YMR205C, strain PFK2, stronger effect = lower value 0.852 | S. cerevisiae deletion strains, locus YMR223W, strain ubp8, stronger effect = lower value 0.776 | S. cerevisiae deletion strains, locus YMR231W, strain pep5, stronger effect = lower value 0.761 | S. cerevisiae deletion strains, locus YMR263W, strain SAP30, stronger effect = lower value 0.783 | S. cerevisiae deletion strains, locus YNL067W, strain RPL9B, stronger effect = lower value 0.779 | S. cerevisiae deletion strains, locus YNL071W, strain lat1, stronger effect = lower value 0.826 | S. cerevisiae deletion strains, locus YNL128W, strain TEP1, stronger effect = lower value 0.842 | S. cerevisiae deletion strains, locus YNL153C, strain GIM3, stronger effect = lower value 0.786 | S. cerevisiae deletion strains, locus YNL183C, strain NPR1, stronger effect = lower value 0.179 | S. cerevisiae deletion strains, locus YNL209W, strain ssb2, stronger effect = lower value 0.829 | S. cerevisiae deletion strains, locus YNL233W, strain BNI4, stronger effect = lower value 0.75 | S. cerevisiae deletion strains, locus YNL250W, strain rad50, stronger effect = lower value 0.265 | S. cerevisiae deletion strains, locus YNL271C, strain bni1, stronger effect = lower value 0.31 | S. cerevisiae deletion strains, locus YNL298W, strain CLA4, stronger effect = lower value 0.251 | S. cerevisiae deletion strains, locus YNL307C, strain MCK1, stronger effect = lower value 0.635 | S. cerevisiae deletion strains, locus YNL322C, strain KRE1 (second series), stronger effect = lower value 0.651 | S. cerevisiae deletion strains, locus YNL322C, strain KRE1, stronger effect = lower value 0.798 | S. cerevisiae deletion strains, locus YNR049C, strain mso1, stronger effect = lower value 0.779 | S. cerevisiae deletion strains, locus YNR052C, strain pop2, stronger effect = lower value 0.728 | S. cerevisiae deletion strains, locus YOL147C, strain pex11, stronger effect = lower value 0.693 | S. cerevisiae deletion strains, locus YOR001W, strain rrp6, stronger effect = lower value 0.841 | S. cerevisiae deletion strains, locus YOR061W, strain CKA2, stronger effect = lower value 0.819 | S. cerevisiae deletion strains, locus YOR069W, strain VPS5, stronger effect = lower value 0.759 | S. cerevisiae deletion strains, locus YOR070C, strain gyp1, stronger effect = lower value 0.836 | S. cerevisiae deletion strains, locus YOR080W, strain dia2, stronger effect = lower value 0.812 | S. cerevisiae deletion strains, locus YOR083W, strain WHI5, stronger effect = lower value 0.831 | S. cerevisiae deletion strains, locus YOR136W, strain idh2, stronger effect = lower value 0.845 | S. cerevisiae deletion strains, locus YOR144C, strain elg1, stronger effect = lower value 0.709 | S. cerevisiae deletion strains, locus YOR184W, strain ser1, stronger effect = lower value 0.799 | S. cerevisiae deletion strains, locus YOR231W, strain MKK1, stronger effect = lower value 0.266 | S. cerevisiae deletion strains, locus YOR265W, strain rbl2, stronger effect = lower value 0.832 | S. cerevisiae deletion strains, locus YOR290C, strain snf2, stronger effect = lower value 0.826 | S. cerevisiae deletion strains, locus YOR316C, strain cot1, stronger effect = lower value 0.726 | S. cerevisiae deletion strains, locus YPL051W, strain arl3, stronger effect = lower value 0.843 | S. cerevisiae deletion strains, locus YPL055C, strain LGE1, stronger effect = lower value 0.753 | S. cerevisiae deletion strains, locus YPL078C, strain atp4, stronger effect = lower value 0.737 | S. cerevisiae deletion strains, locus YPL106C, strain sse1, stronger effect = lower value 0.736 | S. cerevisiae deletion strains, locus YPL240C, strain hsp82, stronger effect = lower value 0.813 | S. cerevisiae deletion strains, locus YPL241C, strain CIN2, stronger effect = lower value 0.812 | S. cerevisiae deletion strains, locus YPL256C, strain CLN2, stronger effect = lower value 0.256 | S. cerevisiae deletion strains, locus YPR119W, strain clb2, stronger effect = lower value 0.697 | S. cerevisiae deletion strains, locus YPR141C, strain kar3, stronger effect = lower value 0.309 | S. cerevisiae deletion strains, locus YPR163C, strain tif3, stronger effect = lower value 0.656 | S. cerevisiae deletion strains, locus YPR167C, strain met16, stronger effect = lower value 0.719 | S. cerevisiae deletion strains, strain wtn01, stronger effect = lower value 0.755 | S. cerevisiae strains, strain wild type, stronger effect = lower value 0.799
inactive: S. cerevisiae deletion strains, locus YLR039C, strain RIC1, stronger effect = lower value 0.841 | S. cerevisiae deletion strains, locus YLR262C, strain YPT6, stronger effect = lower value 0.932 | S. cerevisiae deletion strains, locus YLR342W, strain FKS1 (second series), stronger effect = lower value 0.851 | S. cerevisiae deletion strains, locus YLR357W, strain rsc2, stronger effect = lower value 0.855 | S. cerevisiae deletion strains, locus YMR125W, strain sto1, stronger effect = lower value 0.898 | S. cerevisiae deletion strains, locus YMR307W, strain GAS1, stronger effect = lower value 0.819 | S. cerevisiae deletion strains, locus YNL248C, strain rpa49, stronger effect = lower value 0.937 | S. cerevisiae deletion strains, locus YOL006C, strain TOP1, stronger effect = lower value 0.9 | S. cerevisiae deletion strains, locus YOL012C, strain htz1 0.683 | S. cerevisiae deletion strains, locus YOR106W, strain vam3, stronger effect = lower value 0.87 | S. cerevisiae deletion strains, locus YOR270C, strain vph1, stronger effect = lower value 0.901
